Compound activity deposited in PubChem by several laboratories.
Shown are actives, neighbours in structure and some others; about 4.6% of the full set was active somewhere.
tim23-1 inh: growth inhibitors of tim23-1 mutant yeast, primary screen, luminescence, uHTS | inhibition, % at 20 µM | 1.3% of 330,000 active | S. cerevisiae tim23-1 growth, BacTiter-Glo luminescence, 24 h;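 active = growth inhibition of the mutant yeast at or above 50%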;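 note: temperature-sensitive mutant grown at 25 °C; plate controls were DMSO-treated mutant yeast for no effect and medium wells lacking yeast for full effect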
TIM10 inh: growth inhibitors of isogenic TIM10 control yeast, primary screen, counter-screen for tim10-1 yeast inhibitor project, luminescence, uHTS. S. cerevisiae TIM10 strain growth, BacTiter-Glo luminescence, 24 h. 1.4% of 330,000 active. inhibition, % at 10 µM. AID 463195, 2010;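 active = inhibition of 40% or more at the single tested concentration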;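 note: wild-type TIM10 isogenic control strain grown at permissive 25 °C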
tim10-1 inh: growth inhibitors of tim10-1 mutant yeast, primary screen, luminescence, uHTS; 2.2% of 330,000 active; inhibition, % at 20 µM; S. cerevisiae tim10-1 ts strain growth, BacTiter-Glo, 24 h;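 active = inhibition of at least 40%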;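 note: mutant grown at 25 °C; 0% = DMSO wells with yeast and 100% = wells holding no yeast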
PfHsp90 yeast 2: growth inhibition of PfHsp90-expressing yeast, primary screen, antimalarial PfHsp90 inhibitor project, S. cerevisiae, BacTiter-Glo luminescence, single point, set 2; BacTiter-Glo ATP, 48 h; yeast lacking PDR1 and PDR3 efflux regulators; inhibition, % at 9.4 µM; 0.32% of 310,000 active;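 active = every replicate shows inhibition above about 80%, whatever the replicate mean, limit read from the data; inconclusive = mean inhibition reaches the set limit but some replicate falls short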;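 note: 0% = DMSO neutral controls and 100% = 20 µM radicicol positive controls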
SKKanGAS inh: S. pyogenes SKKanGAS growth inhibitors in kanamycin, primary screen, streptokinase expression inhibitor project, SKKanGAS strain, BacTiter-Glo luminescence | 1.3% of 300,000 active | AID 1662, 2009 | inhibition, % at 7.5 µM | 6 h;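 active = mean replicate score, as percent of positive control median, at least 50; inconclusive = mean below 50 but one replicate at or above 50; inactive = mean and every replicate below 50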;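 note: strain carries kanamycin resistance gene driven by streptokinase promoter and grows in 40 µg/ml kanamycin; loss of luminescence reflects streptokinase promoter inhibition or plain growth inhibition; 0% = median of DMSO wells and 100% = positive control at its reference dose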
NALP3 yeast inh: NALP3 inflammasome inhibitors in reconstituted yeast, primary screen, luminescence, uHTS | 0.39% of 330,000 active | inhibition, % at 10 µM | Yeast reconstituted NLRP3/ASC/caspase-1, beta-gal luminescence, 24 h;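 active = inhibition of 50% or more; inactive = inhibition below 50%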;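 note: plate controls were induced DMSO wells for no effect and uninduced yeast grown without galactose for full effect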
An asterisk follows results filed as active; ? = inconclusive; . = no result shown; + = active, no number.

SMILES	tim23-1 inh	TIM10 inh	tim10-1 inh	PfHsp90 yeast 2	SKKanGAS inh	NALP3 yeast inh
O=C(C=Cc1cccc(O)c1)c1ccccc1O	.	.	.	104.0*	.	.
CCN(CC(=O)Nc1ccc(NC(C)=O)cc1)C(=O)C1(c2ccccc2)CC1	9.2	2.4	4.9	-1.7	.	3.8
CCCc1nc2oc3cc(OC)ccc3c(=O)c2c(=O)n1Cc1ccco1	-0.3	-17.4	22.4	-38.0	17.4	-1.2
CCc1ccc(S(=O)(=O)N(C(=O)c2ccncc2)c2ccc(OC(=O)c3ccncc3)cc2)cc1	22.9	-36.4	-50.5	100.9*	1.7	7.8
c1ccc2sc(N3CCCN(Cc4nc(-c5cnccn5)no4)CC3)nc2c1	17.9	11.9	15.9	70.5	3.6	9.0
OC(COc1cccc2ccccc12)CN1CCN(c2ccc(Cl)cc2)CC1 (configuration not stated)	15.5	16.9	21.3	15.1	57.5*	45.3
COc1ccc2[nH]c(C)c(CCNC(=S)Nc3cccc(C)c3)c2c1	17.3	13.2	21.1	-18.2	6.4	18.7
Cn1nnc(-c2ccc(OCc3ccccc3F)cc2)n1	18.6	-6.1	11.6	4.4	52.6*	32.5
CC(/C=C1\SC(=S)N(CCC(=O)Nc2cccc(C(=O)O)c2)C1=O)=C\c1ccccc1	24.5	11.0	5.7	8.0	111.7*	8.8
N/C(=N/OC(=O)c1cccc([N+](=O)[O-])c1)c1cccc([N+](=O)[O-])c1	-13.7	-26.2	19.8	1.1	0.5	0.4
CC(C)=CCc1c(O)cc(O)c2c(=O)c3c(CC=C(C)C)c(O)ccc3oc12	34.0	20.7	-9.5	.	105.8*	19.3
O=C(/C=C/c1ccccc1)CC(=O)c1ccccc1O	21.8	15.4	2.8	-1.3	49.8*	4.7
COc1ccc(Nc2nc3ccccc3s2)cc1	24.7	3.6	27.0	-18.1	2.0	19.6
Cc1ccc(CNC(=O)c2ccc3c(=O)[nH]c4c(C(=O)NCC5CCCO5)sc(=S)n4c3c2)cc1 (configuration not stated)	10.2	-3.8	26.6	-6.1	55.8*	7.6
C/C(CC(=O)Nc1ccc2c(c1)OCCO2)=N\NC(=O)COc1ccc(Cl)c(C)c1	11.6	10.0	6.0	-13.0	1.8	1.9
Cc1cc(C)c[n+](-c2[nH]c(=O)sc2/C=N/N=C(\N)[S-])c1	-3.3	-8.4	-9.2	-2.1	8.9	16.6
NC(=Nc1nc(-c2ccccn2)cc2ccccc12)c1ccccn1	.	.	.	142.1*	.	.
CN(C)c1ccc(O)c2c1CC1CC3C(N(C)C)C(=O)C(C(N)=O)=C(O)[C@@]3(O)C(=O)C1=C2O (some centres not stated)	6.8	-0.7	-5.9	-2.0	109.6*	20.8
COc1cccc(NC(=O)CN(C)C(=O)c2ccccn2)c1	-1.3	-8.8	-4.7	8.7	.	12.7
Cc1ccc(/C=C/C(=O)c2ccccc(=O)c2O)c(C)c1	47.0	22.1	37.4	105.7*	58.5*	-2.4
COc1ccccc1C1CCN(C(=O)c2ccccc2)CC1	3.0	12.5	1.1	0.0	8.1	4.6
CCOc1ccc(-n2c(SCc3nc(-c4ccc(C)cc4)no3)nnc2-c2ccncc2)cc1	25.0	39.5	35.1	.	-8.1	8.9
O=C(c1ccncc1)N1CCN(S(=O)(=O)c2ccccc2Br)CC1	10.2	-2.6	7.5	2.2	.	9.2
CCOC(=O)COn1c(=O)c(-c2ccc(F)cc2)[n+]([O-])c2ccccc21	-0.4	-11.3	21.9	0.6	-2.5	12.1
Cn1c(=NC(=O)C(C)(C)C)sc2cccc(F)c21	18.7	-10.5	1.7	-1.9	-2.4	34.6
CCOc1ccc(N(CC(=O)NCc2ccc(C)cc2)S(=O)(=O)c2c(C)[nH]c(=O)[nH]c2=O)cc1	-10.5	11.0	-7.6	-11.7	58.8*	15.6
CCN1C(=O)/C(=C\c2ccc(-c3ccc([N+](=O)[O-])cc3OC)o2)SC1=Nc1cccc(C(=O)O)c1	.	.	.	-15.0	56.0*	.
COc1cccc(C(=O)Oc2cc(N)n(S(=O)(=O)c3ccc(C)cc3)n2)c1OC	32.4	25.3	36.5	0.0	-0.6	19.4
